Test results taken from PubChem BioAssay (Tox21).
Values joined by “and” are separate entries in the source; they are usually repeats but may differ in a detail not shown here. Identical values can stand only once. Records with an inconclusive call do not appear. Active and inactive are the calls of the source. The call rests on the fitted dose curve; in most records, active means well fitted curve in the direction sought with a large enough effect in the repeat runs; inconclusive means weak or mixed curves; inactive means no such curve, though single readings can be large; an effect the other way counts as inactive or inconclusive.

How the values were obtained:
[1] = A CellTox Green Cytotoxicity Assay to monitor cytotoxicity in HEK293 cells - 32 hour (AID 1224881); further: nearly all actives have a fitted effect of over 40% in size; further: potency means the concentration at half of the fitted maximal effect
Summary of the method: (§1)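 Seeding of HEK293 cells together with cytotoxicity dye preceded a 5 h incubation at 37 C/5% CO2. Test compounds in DMSO were then added and fluorescence monitored across 40 h.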

[2] = A CellTox Green Cytotoxicity Assay to monitor cytotoxicity in HepG2 cells - 0 hour (AID 1224882); further: nearly all actives have a fitted effect of over 35% in size
Summary of the method: (§2)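 Nonlytic assay: viable cells exclude the dye, so fluorescence scales with cell death. HepG2 at 600 cells/well, compounds added after 5 h, signal read across 40 h.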

[3] = A CellTox Green Cytotoxicity Assay to monitor cytotoxicity in HEK293 cells - 8 hour (AID 1224884); further: nearly all actives have a fitted effect of over 35% in size; further: potency means the concentration at half of the fitted maximal effect
Summary of the method: as §1

[4] = A CellTox Green Cytotoxicity Assay to monitor cytotoxicity in HEK293 cells - 16 hour (AID 1224888); further: nearly all actives have a fitted effect of over 35% in size; further: potency means the concentration at half of the fitted maximal effect
Summary of the method: as §1

[5] = A CellTox Green Cytotoxicity Assay to monitor cytotoxicity in HepG2 cells - 8 hour (AID 1224890); further: nearly all actives have a fitted effect of over 45% in size
Summary of the method: as §2

[6] = qHTS RealTime-Glo MT Cell Viability Assay in HEK293 cells - 24 hour (AID 1224886); further: nearly all actives have a fitted effect of over 50% in size; further: potency means the concentration at half of the fitted maximal effect; on activity change, negative = cytotoxicity: top concentration of the series differs between compounds
Summary of the method: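 Assay medium contained NanoLuc luciferase plus cell-permeant prosubstrate, added with HEK293 cells at 600 cells/well. After 5 h at 37 C/5% CO2 compounds were added; plates stayed at 37 C for 40 h with serial luminescence reads.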

[7] = qHTS RealTime-Glo MT Cell Viability Assay in HepG2 cells - 0 hour (AID 1224889); further: nearly all actives have a fitted effect of over 50% in size
Summary of the method: (§3)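 qHTS, HepG2, 600 cells/well, RealTime-Glo (NanoLuc + prosubstrate) added with cells; 5 h preincubation; DMSO compound addition; 37 C; luminescence at 0/8/16/24/32/40 h.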

[8] = qHTS RealTime-Glo MT Cell Viability Assay in HepG2 cells - 16 hour (AID 1224885); further: nearly all actives have a fitted effect of over 50% in size; further: potency means the concentration at half of the fitted maximal effect
Summary of the method: as §3

[9] = qHTS RealTime-Glo MT Cell Viability Assay in HEK293 cells - 8 hour (AID 1224887); further: nearly all actives have a fitted effect of over 50% in size; further: potency means the concentration at half of the fitted maximal effect; on activity change, negative = cytotoxicity: top concentration of the series differs between compounds
Summary of the method: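 Tox21 screen in HEK293 using RealTime-Glo MT chemistry, with cells and reagent co-dispensed. Luminescence proportional to viable cell number was captured at intervals during 40 h compound exposure at 37 C.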

[10] = A CellTox Green Cytotoxicity Assay to monitor cytotoxicity in HepG2 cells - 32 hour (AID 1224883); further: nearly all actives have a fitted effect of over 50% in size; further: potency means the concentration at half of the fitted maximal effect
Summary of the method: as §2
On the % scale 0 is the no-effect control and ±100 the full control effect.

CC(C)(C)c1cc([N+](=O)[O-])cc(C(C)(C)C)c1O
inactive: Potency [1] | Potency [2] | Potency [3] | Potency [4] | Potency [5]

Cc1cc(C(C)(C)c2cc(C)c(O)c(C)c2)cc(C)c1O
active: Potency [6] 21.2 µM
inactive: Potency [1] | Potency [2] | Potency [3] | Potency [7] | Potency [5]

O=C(Cl)c1ccc(Cl)cc1
inactive: Potency [1] | Potency [2] | Potency [3] | Potency [8] | Potency [4] | Potency [5]

CCCCN(CCCC)C(=S)[S-].CCCCN(CCCC)C(=S)[S-].[Zn+2]
inactive: Potency [2] | Potency [3] | Potency [4] | Potency [7] | Potency [5]
active: Potency [1] 19.5 µM | Potency [8] 34.7 µM | Potency [6] 11 µM

CCOP(=S)(OCC)SCCS(=O)(=O)CC
inactive: Potency [1] | Potency [2] | Potency [3] | Potency [6] | Potency [9] | Potency [4] | Potency [5]

CCOC(=O)C1(c2ccccc2)CCN(CCC(C#N)(c2ccccc2)c2ccccc2)CC1
inactive: Potency [1] | Potency [2] | Potency [3] | Potency [6] | Potency [9] | Potency [7] | Potency [5]

CSCCCN=C=S
inactive: Potency [1] | Potency [2] | Potency [3] | Potency [8] | Potency [9] | Potency [4] | Potency [7] | Potency [5]

CC(C)(O)c1cnn2c(-c3ccc(F)c(-c4c(F)cccc4C#N)c3)cnc2n1
active: Potency [6] 5.49 µM | Potency [9] 6.16 µM
inactive: Potency [2] | Potency [10] | Potency [3] | Potency [8]

ClC1=C(Cl)[C@]2(Cl)[C@@H]3[C@@H]4C[C@@H]([C@H]5O[C@@H]45)[C@@H]3[C@@]1(Cl)C2(Cl)Cl
active: Potency [1] 43.6 µM | Potency [10] 54.9 µM | Potency [3] 27.5 µM | Potency [6] 21.9 µM | Potency [9] 38.9 µM | Potency [4] 49 µM
inactive: Potency [7]

CC(C)C1CCC(Cc2ccc(Cl)cc2)C1(O)Cn1cncn1 (stereo not drawn)
active: Potency [1] 34.3 µM | Potency [8] 34.3 µM | Potency [6] 12.2 µM | Potency [9] 13.7 µM
inactive: Potency [2] | Potency [4] | Potency [7]

Brc1c(Br)c(Br)c(Oc2c(Br)c(Br)c(Br)c(Br)c2Br)c(Br)c1Br
inactive: cytotoxicity increase [1] -3.94% [at 15.8 µM] | cytotoxicity [2] -0.0157% [at 15.8 µM] | cytotoxicity increase [3] -3.68% [at 15.8 µM] | activity change, negative = cytotoxic [8] 1.53% [at 15.8 µM] | activity change, negative = cytotoxicity [6] -0.0351% [at 15.8 µM] | activity change, negative = cytotoxicity [7] 13.9% [at 15.8 µM] | cytotoxicity increase [5] -0.348% [at 15.8 µM]

CC(C)(C)c1ccc(CSc2cnn(C(C)(C)C)c(=O)c2Cl)cc1
active: Potency [6] 0.0389 µM | Potency [9] 7.76 µM
inactive: Potency [1] | Potency [2] | Potency [3] | Potency [7]

CCOC(=O)c1ccccc1S(=O)(=O)NC(=O)Nc1nc(Cl)cc(OC)n1
active: Potency [1] 54.9 µM
inactive: Potency [2] | Potency [8] | Potency [7] | Potency [5]

O=[N+]([O-])c1c2ccccc2cc2ccccc12
active: Potency [1] 5.43 µM | Potency [4] 5.43 µM
inactive: Potency [2] | Potency [3] | Potency [6] | Potency [7] | Potency [5]

Oc1cc(Cl)c(Cl)c(Cl)c1
inactive: Potency [2] | Potency [3] | Potency [8] | Potency [9] | Potency [4]
active: Potency [1] 11.7 µM

N#Cc1ccccc1Cl
inactive: Potency [1] | Potency [2] | Potency [3] | Potency [6] | Potency [9] | Potency [4] | Potency [7] | Potency [5]

c1ccc2cc3c(cc2c1)-c1cccc2cccc-3c12
inactive: Potency [2] | Potency [10] | Potency [3] | Potency [8] | Potency [6] | Potency [9] | Potency [4] | Potency [7]

ClC1=C(Cl)C2(Cl)C3C(Cl)C(Cl)CC3C1(Cl)C2(Cl)Cl (stereo not drawn)
active: Potency [1] 48.8 µM and 49 µM | Potency [3] 54.8 µM | Potency [6] 48.8 µM | Potency [9] 48.8 µM and 49 µM | Potency [4] 54.8 µM
inactive: Potency [2] | Potency [7]

[Cl][Sb]([Cl])[Cl]
inactive: Potency [1] | Potency [2] | Potency [3] | Potency [8] | Potency [9] | Potency [4] | Potency [7] | Potency [5]

Clc1ccc(-c2ccccc2)cc1
inactive: Potency [2] | Potency [10] | Potency [3] | Potency [8] | Potency [6] | Potency [9] | Potency [4] | Potency [7] | Potency [5]

Cn1cc(C2=C(c3cn(C4CCN(Cc5ccccn5)CC4)c4ccccc34)C(=O)NC2=O)c2ccccc21
inactive: Potency [2] | Potency [10] | Potency [3] | Potency [6] | Potency [9] | Potency [4] | Potency [7]

OC(c1ccc(Cl)cc1)(c1ccc(Cl)cc1)C(Cl)(Cl)Cl
active: Potency [9] 49 µM
inactive: Potency [2] | Potency [10] | Potency [3] | Potency [8] | Potency [4] | Potency [7] | Potency [5]

Oc1c(Cl)c(Cl)cc(Cl)c1Cl
active: Potency [6] 47.6 µM
inactive: Potency [2] | Potency [10] | Potency [3] | Potency [8] | Potency [7] | Potency [5]

CCOCn1c(-c2ccc(Cl)cc2)c(C#N)c(Br)c1C(F)(F)F
inactive: Potency [2] | Potency [3] | Potency [4] | Potency [7] | Potency [5]
active: Potency [10] 12.3 µM | Potency [6] 4.9 µM

CCOP(=S)(OCC)OC(Cl)C(Cl)(Cl)Cl (stereo not drawn)
inactive: Potency [2] | Potency [10] | Potency [3] | Potency [6] | Potency [9] | Potency [5]
